Data on 104 compounds can be found in ChEMBL document CHEMBL4513216, “Probing the Open Global Health Chemical Diversity Library for Multistage-Active Starting Points for Next-Generation Antimalarials” (ACS Infect Dis, 2020).

Structures are written as SMILES. Hit rate of the full screen: of about 68,000 compounds, about 2,700 (4%) showed an effect of 50% or more. This excerpt belongs to a sample that is enriched for strong results.

The experiment deals with Plasmodium berghei. Description: Screen against P. berghei liver stage (PbLuc), transformed with Luciferase, at 2uM. The settings on record: tested at 2 uM. Type of experiment: functional, HepG2.
Consider `O=c1[nH]c2cn(-c3ccc(F)cc3)c(=O)n2n1Cc1cccc(Cl)c1`, for which the INHIBITION was 58%. Take `CCN1CCN(C2CCN(Cc3ccc(Cl)s3)CC2)C1=O`: the INHIBITION is given as 18.52%. As to `CN1CC2(CCN(C(=O)c3ccc4nonc4c3)CC2)CC1=O`, the INHIBITION was 10.02%. Under `CN1C(=O)C(C)(C)COc2cc(NS(=O)(=O)Cc3ccccc3)ccc21` stands -18.38%. Under `Cc1cccc(CN2C[C@@H]3COC[C@]3(CNC(=O)c3ccsc3)C2)n1` stands -26.88%; under `Cn1nc(C(=O)N2CCOCC2)cc1C(=O)Nc1ccc(Cl)cc1Cl`, 61.02%. To `O=C(O)COCC(=O)NC1CC2(CCCCC2)Oc2ccccc21` (centres undefined) belongs 13.22%; to `CN1CC2(CCCN(Cc3nnc(-c4ccco4)o3)CC2)OC1=O` (centres undefined), 16.82%; to `Cc1cc2nc(CO[C@H]3CN(C4CCN(C)CC4)C[C@H]3F)[nH]c2cc1C`, 50.7%. `Cc1nccc(NCc2cc3n(n2)CCCN(S(C)(=O)=O)C3)n1`: the INHIBITION worked out at 8.89%. Under `O=C(NC1CCC1)[C@H]1C[C@H]2CN(S(=O)(=O)c3ccccc3)C[C@@H]1O2` stands 24.34%; under `OCC1(Cc2ccc(F)cc2F)CCCN(Cc2ccncc2)C1` (centres undefined), 61.48%; under `COc1c[nH]c(C(=O)N2CCN(c3ccc(Cl)cc3)CC2)cc1=O`, 5.28%. Under `Cc1ncsc1C(=O)N1CCN(Cc2ccccc2)CC1C` (centres undefined) stands -12.06%. To `Cc1ncccc1C(=O)Nc1ccc2ccn(CCN(C)C)c2c1` belongs 10.23%; to `CCC[C@@H]1CN(c2ncnc3sccc23)C[C@H]1NS(C)(=O)=O`, 46.58%. Take `O=c1nc(SCc2cccnc2)c2c(n1CCO)CCCC2`: the INHIBITION was found to be 13.46%. Under `CC(C)NS(=O)(=O)c1cc(C(=O)O)cc(-c2ccccc2CO)c1` stands 76.6%; under `CSC(C)(C)CNC(=O)NCc1cccc(-n2cncn2)c1`, 54.29%. Under `Cc1ccc(F)cc1NC(=O)CCn1cncn1` stands 5.31%; under `CCC(CC)c1cc(CNC(=O)N2CCCC(N(C)C)C2)on1` (centres undefined), 28.23%. Under `CCc1noc(CN2CCC(C(=O)Nc3cnn(CC)c3)CC2)n1` stands 49.9%; under `CCN1CCCN(C(=O)c2cnc(OC(C)C)c(Cl)c2)CC1`, -16.16%. Consider `Cc1ccc(CN2CCC3(CC2)CCN(Cc2ccoc2)CC3)cc1`, for which the INHIBITION amounted to 14.93%. To `CCOC1CCN(C(=O)c2c(Cl)c3ccccc3n2C)CC1` belongs 2.8%; to `CCN(CC)CCN1CC[C@H]2OCC[C@@]2(C(=O)N2CCOCC2)C1`, 41.38%.

As to `CO[C@H]1CC[C@H]2[C@H]1OCCN2C(=O)C1=CCCC1`, the INHIBITION amounted to 28.81%. Under `CNS(=O)(=O)CC(=O)N1CCC(c2cc3ccccc3[nH]2)CC1` stands -46.85%; under `CCOCCCC(=O)NS(=O)(=O)c1ccc(C)s1`, 23.64%. Under `COCC(C)NC(=O)CCCn1cnc2ccccc2c1=O` (centres undefined) stands 51.36%. To `COc1ccc(C)cc1CN(CC(N)=O)C(C)C` belongs 11.51%; to `c1ccn(Cc2nnc3n2CCCN(Cc2ccoc2)C3)c1`, 18.31%.

On to `COCCCNC(=O)c1c(-n2cnnn2)sc2c1CCC2`, for which the INHIBITION is given as -0.44%. Under `Cc1nc(CN2CCOC3(CCCC3)C2)oc1C` stands 20.49%; under `CS(=O)(=O)Cc1nc(CNc2c(F)cc(F)cc2F)cs1`, 1.42%; under `Cc1ccc2c(c1)C(=O)NCC1(CCN(C(=O)c3cnccn3)CC1)O2`, 64.07%. Under `CCCNc1ccc(C(=O)NCCc2cccc(OC)c2)cn1` stands 19.09%. `CN(CCOCC1CC1)C(=O)Nc1ccc(C#N)c(Cl)c1`: the INHIBITION turned out to be -47.52%.

As to `O=C(c1ccccn1)N1C[C@@H]2OCC(=O)N(CC3CCCCC3)[C@@H]2C1`, the INHIBITION is recorded as 56.16%. Under `O=C(Cn1ccc2cc(Br)ccc21)NCc1ccc(C(=O)O)cc1` stands 18.15%; under `CC(CCNC(=O)NCCNc1cnccn1)c1ccccc1` (centres undefined), -24.05%. As for `CCS(=O)(=O)N1CCc2ccc(NC(=O)Nc3ccccc3)cc21`, the INHIBITION is reported as 20.38%. Regarding `COCCN1CCCC(c2cncc(Oc3ccccc3OC)n2)C1` (centres undefined), the INHIBITION is given as 41.56%. To `Cc1nccn1-c1ccc(C(C)NCc2cccn2C)cc1` (centres undefined) belongs -28.15%. To `CCc1ccc(CN2CCC3(CCCN(C(=O)N(C)C)C3)C2)o1` (centres undefined) belongs 1.08%.

For `CC(C)c1cccc(S(=O)(=O)NCCCN2CCC(O)CC2)c1`, the INHIBITION is on record as -13.21%. As to `Cc1cc(C)n(C2CCCN(C(=O)Cc3cn4ccsc4n3)C2)n1` (centres undefined), the INHIBITION came to 20.57%.

On to `COC(=O)c1ccc(C(=O)NCc2ccc(Br)cc2)cn1`, for which the INHIBITION is 38.67%. To `O=C1[C@@H]2CCN(C3CCOCC3)C[C@@H]2OCCN1Cc1cccnc1` belongs 4.08%; to `COC(=O)C1CCCN1C(=O)c1ccc(Cl)cc1F` (centres undefined), -8.14%; to `Cn1cc(CN2CC3(CCN(C(=O)c4cscn4)C3)C2)cn1`, -9.1%. Consider `Cn1cc(CNc2ccc(F)c(N3CCCS3(=O)=O)c2)cn1`, for which the INHIBITION is reported as 30.06%. Under `O=c1ccc(-n2ccnc2)nn1CCNS(=O)(=O)c1ccc(Cl)s1` stands -54.51%; under `CCc1nn(C)c2[nH]nc(NC(=O)c3cccnc3NC(C)C)c12`, 54.87%; under `CC(C)[C@@H]1CN(C(=O)NCc2ccco2)C[C@H]1NS(=O)(=O)N(C)C`, 28.95%.

On to `Cc1ccc(NCCCNc2nccc(-c3cn(C)nc3C)n2)nc1`, for which the INHIBITION is 37.5%. To `O=C(N1CCCC1)N1CCCC2(CCN(c3ccsc3)C2=O)C1` (centres undefined) belongs 45.82%; to `c1ccc2c(c1)C(NC1CCCC1)CC21CCNCC1` (centres undefined), 53.81%. With `CC(C)c1nnc2n1CCN(Cc1nc(-c3ccoc3)no1)C2`, the INHIBITION is reported as 7.01%. Under `CCN1CC(COc2ccccc2)Oc2ncccc2S1(=O)=O` (centres undefined) stands 55.73%; under `CNc1cc(C)nc(C2COCCN2CCc2ccccc2)n1` (centres undefined), -3.96%. Regarding `Cc1cc(C(=O)NC2CCN(CC(N)=O)CC2)nn1C(C)(C)C`, the INHIBITION is listed as 61.06%. Under `Cn1c(N)nnc1SCC1OCCc2ccccc21` (centres undefined) stands 18.52%. Under `O=C([C@H]1C[C@H]2OCC[C@H]2N(CC2CCOCC2)C1)N1CCCCO1` stands 26.31%; under `COCC(=O)N1CCCC1c1cccc(Nc2ncc(C)s2)n1` (centres undefined), 44.48%. To `CC1CCCCN1C(=O)COc1nc(C(C)(C)C)no1` (centres undefined) belongs 47.04%; to `COc1cccc(CN2CCCC(c3cc(C(N)=O)[nH]n3)C2)c1` (centres undefined), 54.99%; to `CC(C)NS(=O)(=O)c1cc(C(=O)O)cc(-c2ccccc2C#N)c1`, -10.44%. For `CCOC(=O)N1CCC(NC(C)c2ccccc2-n2cccn2)CC1` (centres undefined), the INHIBITION is on record as 52.89%. To `Cc1nc(C(=O)N2CCC(c3cc(CCO)n(C)n3)C2)co1` (centres undefined) belongs -13.45%. Under `CN1CCCC(CCC(=O)NCCCn2ncc3ccccc32)C1` (centres undefined) stands 46.95%; under `Clc1ccccc1C1CN(CCc2ccncc2)CCO1` (centres undefined), -35.92%. To `O=c1cc(CN(CCO)C2CC2)nc2ccc(Cl)cn12` belongs -28.15%; to `Clc1ccccc1OCCc1cc(C2CCNC2)n[nH]1` (centres undefined), 16.14%; to `O=c1cc(Cn2ccnc2)nc2n1CCCN(Cc1ccco1)C2`, -0.18%. On to `CC(=O)N1CCS(=O)(=O)[C@@H]2CCN(S(=O)(=O)CC(C)C)CC[C@@H]21`, for which the INHIBITION is recorded as -12.76%. Turning to `Cc1c(C(=O)N(C)CC(F)(F)F)nnn1-c1ccccc1Cl`, the INHIBITION was determined as -20.76%. As to `Cc1nc(C2CCCN2C(=O)Cc2ccc3c(c2)OCO3)nc(O)c1C` (centres undefined), the INHIBITION is recorded as 22.39%.

As for `COCCCNC(=O)CN(C)C(=O)c1ccc(-n2cccc2)cc1O`, the INHIBITION came out at -44.96%. On to `COCCN1C[C@H]2[C@@H](C1)N(C(=O)COc1ccccc1)CC[C@H]2OC`, for which the INHIBITION came to -75.33%. For the compound `O=C(CCCc1ccccn1)N1CCCC1c1noc(C2CC2)n1` (centres undefined), the INHIBITION is reported as 30.91%.

`O=C(CCCn1cncn1)N1CCC2(CCCN(CC3CC3)C2=O)C1` (centres undefined): the INHIBITION was 23.19%. To `CC(C)OCc1cccc(NC(=O)N(C)Cc2ncnn2C)c1` belongs 31.51%. Under `Cc1nc(C)c(CC(=O)N2CCC(c3ccn4nccc4n3)CC2)s1` stands 3.58%. Turning to `CC(C)C(=O)N(C)Cc1nnc2n1CCCCC2`, the INHIBITION is 21.82%. Under `Cn1cc(Br)c(=O)c(NS(=O)(=O)c2ccc(Cl)cc2)c1` stands 4.67%; under `CN(C)C(C(=O)N1CC(c2ccccn2)C1)c1cccc(F)c1` (centres undefined), 12.35%; under `O=C(NCCCN1CCOCC1)c1ccnc(OCc2ccccc2)c1`, -47.27%. Turning to `CC(C)c1noc(CCC(=O)Nc2cc(C(F)(F)F)c[nH]c2=O)n1`, the INHIBITION is 64.9%.

As to `CCC(O)CN1CCN(C(=O)c2cccn2Cc2ccncc2)CC1` (centres undefined), the INHIBITION is reported as -21.72%. Under `O=C(CCc1ccc(Cl)s1)NCc1nnc2n1CCCCC2` stands 58.05%; under `COc1ccc(CNC(C)c2cccc(Br)c2)c(OC)c1OC` (centres undefined), 0.8%; under `CCC(C)Oc1cc(C(=O)Nc2nccs2)ccn1` (centres undefined), 41.05%.

Take `CN(C)Cc1cnc2n1CCN(C(=O)Cc1ccsc1)CC2`: the INHIBITION is 37.51%. Consider `Cn1cc(C2CCCN2C(=O)COCCc2ccccc2)cn1` (centres undefined), for which the INHIBITION amounted to 50.76%.

For `CC(C)Oc1ccc(C(=O)N2CC[C@H](O)[C@@H](n3ccnc3)CC2)cc1`, the INHIBITION was 52.69%. `CCC(C)(CNC(=O)Nc1nccs1)N1CCOCC1` (centres undefined): the INHIBITION is on record as 21.24%. Under `CC(C)Oc1ncnc2c1CCN(c1cc(C(F)(F)F)ncn1)CC2` stands 20.86%. Under `COc1cccc(Nc2nc(-c3ccncc3)nc3c2CNCC3)c1` stands 12.6%; under `COc1ccc(OCCN(C)CCCn2cnc3c(N)ncnc32)cc1`, 36.29%; under `Cc1ccc(OC(C)CNC(=O)c2c[nH]nn2)cc1` (centres undefined), -9.5%. In the case of `Cc1cc(CN(C)C(=O)CN2CC3(CCNCC3)OC2=O)n(C)n1`, the INHIBITION is on record as 24.12%. `Cc1nnc(CN2CCOC(c3ccc(Cl)cc3)C2)o1` (centres undefined): the INHIBITION was 57.75%. In the case of `CCN(C)C[C@@H]1CN(S(=O)(=O)c2cccc(C#N)c2)C[C@@H]1CO`, the INHIBITION is 14.82%.
